HP1b chromo inh: inhibitors of HP1-beta chromodomain binding to methylated histone tails | Potency, µM (series often up to 114 µM), for the others: top-dose activity change, negative = inhibition, actives largely listed as inhibitors | AlphaScreen HP1-beta / biotin-H3K9me3 peptide binding | 390,000 compounds, 0.56% hits; note: nearly all actives have a fitted effect of over 70% in size
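AlphaScreen: HP1-beta (50 nM) preformed 30 min with biotin-H3(1-18)K9me3 peptide (50 nM) in PBS pH 7.4, 0.01% Tween-20. Compound added for 30 min at RT, then streptavidin donor/nickel chelate acceptor beads (10 ug/mL) for 30 min.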
G9a inh: blocks human histone lysine methyltransferase G9a; G9a H3K9 monomethylation, AlphaScreen, 2 h; Potency, µM (titrated, usually from 102 µM), for inactives: at the top dose activity, negative = inhibition, hits mostly inhibitors; 350,000 compounds, 8.8% hits; note: % is set by controls: 0 for no effect and ±100 for the full control effect; nearly all actives have a fitted effect of over 75% in size
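Enzyme 20 nM + cpd, 15 min RT; add b-H3K9 pep 500 nM / SAM 20 uM; 2 h RT; anti-H3K9me1 Ab 0.5 ug/mL + SA donor / anti-rabbit acceptor beads 20 ug/mL each, 10 min; AlphaScreen read.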
Sfp inh: blocks B. subtilis Sfp PPTase activity | Biochemical Sfp PPTase activity, qHTS | Potency, µM, for the others: largest response in the series, negative = inhibition, actives largely listed as inhibitors | 310,000 compounds, 3.5% hits;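 note: the enzyme is Sfp with the accession as filed and its product quenches rhodamine fluorescence; 0% = enzyme reaction without inhibitor and -100% = no enzyme wells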
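With Hepes-Na pH 7.6 buffer containing 10 mM MgCl2, Sfp (15 nM) modified BHQ-2-YbbR (12.5 uM) using rhodamine-CoA (5 uM). Two reads 30 minutes apart at 525/598 nm yielded each well's rate.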
L3MBTL1 inh: L3MBTL1 (human) inhibition | AlphaScreen L3MBTL1–H3K9me1 peptide binding | Potency, µM (top dose mostly 57.1 µM), for the others: at the highest dose activity, negative = inhibition, most hits filed as inhibitors | 230,000 compounds, 0.66% hits | AID 485360; note: % is set by controls: 0 for no effect and ±100 for the full control effect; nearly all actives have a fitted effect of over 60% in size
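First, the protein-peptide complex forms for 30 min at room temperature (L3MBTL1 50 nM, biotinylated H3K9me1 peptide 75 nM). Next, compounds are pin-transferred and incubated 30 min. Finally, AlphaScreen beads are added and read after 30 min.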
JMJD2A Tudor: blocks the human JMJD2A Tudor domain; O75164; AlphaScreen JMJD2A-Tudor / H3K4me3 peptide binding; Potency, µM (series often up to 114 µM), for the others: at the top dose activity change, negative = inhibition, most hits filed as inhibitors; 390,000 compounds, 4.4% hits; AID 504339; note: % is set by controls: 0 for no effect and ±100 for the full control effect; nearly all actives have a fitted effect of over 50% in size
BAZ2B block: BAZ2B (human) inhibition | Q9UIF8 | 360,000 compounds, 4.4% hits | AID 504333 | AlphaScreen BAZ2B-H3K14Ac peptide displacement | Potency, µM (doses to about 114 µM), for the others: at the highest dose activity change, negative = inhibition, actives largely listed as inhibitors; note: % is set by controls: 0 for no effect and ±100 for the full control effect; nearly all actives have a fitted effect of over 60% in size
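In this displacement format the biotinylated H3(5-23) peptide acetylated at Lys14 serves as ligand at 50 nM, with BAZ2B at 50 nM in PBS pH 7.4 containing 0.01% Tween-20. Donor and acceptor beads are 10 ug/mL final.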
* = called active by the depositor; ? = inconclusive; nt = no result given; [ ] = another dose, or the depositor's remark. The list is not random: actives were taken first. Their share in the collection is about 12%. Calls come from the whole dose curve; as a rule, active = well fitted curve in the direction sought with a large enough effect; inconclusive = small, poorly fitted or top-dose-only effect, or another doubt; inactive = no such curve, though single readings can be large; an effect the other way counts as inactive or inconclusive. Potency is the fitted concentration of half-maximal effect.

SMILES | HP1b chromo inh | G9a inh | Sfp inh | L3MBTL1 inh | JMJD2A Tudor | BAZ2B block
Cc1ccc(S(=O)(=O)N(C(=O)c2ccncc2)c2ccc(OC(=O)c3ccncc3)c3ccccc23)c(C)c1 | ? | 1.58µM* | 44.7µM* | nt | ? | ?
O=C(c1ccncc1)N1CCC2(CC1)CN(c1cccc(-c3ccccc3)c1)C2 | nt | 29.2%[12.7 µM] | -22.1% | nt | nt | nt
Cc1ccc(NCCCn2ccc(NC(=O)OCc3ccccc3)nc2=O)cc1C | ? | nt | nt | nt | 56.2µM* | nt
N#Cc1c(-c2cccc(Br)c2)cc(-c2ccco2)[nH]c1=O | -3.3% | 11.2µM* | ? | ? | ? | 44.7µM*
O=C(Nc1cccc(O)c1)c1cc2nc(-c3ccc(Br)cc3)cc(C(F)(F)F)n2n1 | 16.4% | -0.1%[59 µM] | nt | nt | -17.5% | 5.9%
CCOc1cc(/C=C\[N+](=O)[O-])ccc1OCC(=O)N1CCOCC1 | 9.1% | 10µM* | 39.8µM* | 12.8% | 6.2% | 0.4%
COc1ccc(CCn2nc(C)c([N+](=O)[O-])c2C)cc1 | 36.7% | -3.1% | 8.3% | nt | -1.5% | -1.4%
CCN(CC)c1ccc(NC(=O)CCN2C(=O)c3ccccc3S2(=O)=O)c(C)c1 | -4.1% | 8.91µM* | nt | -6.2% | -20.0% | 12.7%
CC(C)OCCCn1c(=O)c2ccccc2n2c(-c3ccccc3F)nnc12 | 12.9% | -17.5%[59 µM] | nt | nt | -30.5% | -30.7%
Cc1ccc(S(=O)(=O)c2nnn3c2nc(N2CCC(C)CC2)c2cc(Cl)ccc23)cc1C | 34.1% | 4.4%[59 µM] | nt | nt | 5.5% | 11.2%
C=C1c2ccccc2NC(=O)N1c1ccc(C)cc1 | 19.1% | 8.91µM* | -0.2% | nt | -19.7% | 4.5%
O=S(=O)(Nc1ccc(-c2cn3c(n2)SCC3)cc1)c1cccs1 | 1.7% | 35.5µM* | 5.1% | nt | -30.8% | -27.4%
CCOC(=O)C1=C(CSc2nc3c(cc2C#N)CN(C)CC3)OC(N)=C(C#N)C1c1ccc(F)cc1 (centres undefined) | -6.6% | 39.8µM* | 56.2µM* | nt | ? | ?
COc1ccc(NC(=O)CSc2nccn2Cc2ccco2)c(OC)c1 | 28.1% | -17.6%[59 µM] | -0.5% | nt | -11.7% | -38.5%
CCOC(=O)C1CCN(S(=O)(=O)c2ccc(-c3cc(C(F)(F)F)n(C)n3)s2)CC1 | 44.9% | nt | 4.5% | 11.0% | 1.0% | 9.8%
CC(O)c1cccc(NC2=CC(=O)CC(C)(C)C2)c1 (centres undefined) | 17.8% | -0.9%[59 µM] | 9.1% | 25.0%[11.4 µM] | -15.2% | -2.9%
COc1ccc(C(Nc2cc(C)ccn2)c2ccc3ccc(C)nc3c2O)cc1 (centres undefined) | -12.7% | 3.98µM* | 5.6% | nt | ? | -25.0%
CCOC(=O)Cc1c(C(=O)OCC)nnc2c(-c3ccccc3)c(C)nn12 | -6.8% | ? | nt | nt | ? | ?
CCOc1ccc(C(=O)OCC(=O)N2CCOCC2)cc1OCC | -22.3% | 21.6% | 14.6% | nt | -15.0% | 4.6%
Nc1nnc(SCC(=O)OCC(=O)c2ccccc2Br)s1 | 29.0% | 39.8µM* | 14.1% | nt | -15.1% | -7.0%
O=C(Nc1cccc(F)c1)/C(=C\c1ccco1)NC(=O)c1cccs1 | -23.7% | ? | 56.2µM* | 0.4% | -18.3%[57.1 µM] | -2.5%[57.1 µM]
CC(C)c1ccc(NC2CCCN(C(=O)c3ccoc3)C2)cc1 (centres undefined) | -10.4% | 44.7µM* | 9.7% | nt | ? | ?
CCN(CC)C(=O)Cn1c(=O)n(CCc2ccccc2)c(=O)c2ccccc21 | 14.6% | 2.9%[59 µM] | nt | nt | -2.0% | 0.7%
COc1cc(Cl)c(C)cc1NC(=O)c1cccc(OC)c1OC | 87.5% | 22.7% | 3.6% | 18.9% | 41.3% | 36.8%
COc1ccc(-n2nc(C(=O)NCC(=O)NCCCN3CCCCCC3)c3ccccc3c2=O)cc1Cl | 26.5% | 25.1µM* | -21.2% | 8.7% | -16.9% | -2.1%
SMILES | HP1b chromo inh | G9a inh | Sfp inh | L3MBTL1 inh | JMJD2A Tudor | BAZ2B block
Cc1cc(NC(=O)Cn2cc([N+](=O)[O-])cn2)no1 | 45.8% | 50.1µM* | -17.7% | 7.2% | 3.1% | -15.1%
CCc1nnc(NC(=O)CN2CC(C)OC(C)C2)s1 (centres undefined) | 13.5% | 14.4% | -2.9% | 4.2% | -1.4% | -2.9%
S=c1[nH]c(-c2ccccc2)cn1/N=C/c1ccncc1 | -23.9%[57 µM] | 1.58µM* | 79.4µM* | -9.3% | 0.708µM* | -21.6%
CCOc1cc(C(=O)Nc2ncn[nH]2)cc(OCC)c1OCC | 10.4% | 12.8% | 14.6% | 9.8% | -32.6% | 56.2µM*
COc1ccccc1C(=O)NCC(c1ccc(N(C)C)cc1)N1CCc2ccccc21 (centres undefined) | 11.2µM* | 14.1µM* | nt | nt | 11.2µM* | 10µM*
Cn1cccc1/C=N/NC(=O)c1cc2ccccc2cc1O | ? | -7.9% | 8.1% | nt | ? | 28.2µM*
CCSc1nc2c(c(=O)[nH]c(=O)n2C)n1CC(O)COc1ccc(Cl)cc1 (centres undefined) | 38.2% | 1.2%[59 µM] | nt | nt | -15.7% | 0.4%
Cc1ccc(-n2c(SCC(=O)NCc3ccco3)nc3sc(C)c(C)c3c2=O)cc1 | 11.9% | -44.1%[59 µM] | -3.0% | -46.5% | -7.8% | -1.2%
O=S(=O)(c1ccc(N2CCOCC2)cc1)N1CCOCC1 | 21.7% | 11.3%[59 µM] | 6.8% | nt | -14.2% | 5.9%
COC(=O)c1ccc(C2c3c(oc4cc(C)c(C)cc4c3=O)C(=O)N2c2ccccn2)cc1 (centres undefined) | 31.4% | 5.6%[59 µM] | nt | nt | 4.8% | -1.2%
N#CC1=C(N)C(C#N)(C#N)[C@H](c2c(F)cccc2F)[C@H]2CC3(CC=C12)OCCO3 | 31.3% | 50.1µM* | -8.8% | 23.1% | -14.7% | -13.7%
CCOC(=O)N1CCc2c(sc3c2c(=O)n(Cc2ccccc2)c(=O)n3Cc2ccccc2Cl)C1 | 18.9% | ? | nt | nt | -18.2% | ?
CCC(=O)Nc1ccccc1Oc1ccccc1 | ? | 5.3%[59 µM] | 11.2% | 20.7%[11.4 µM] | 56.2µM* | 10.0%
Cc1c(NC(=O)c2cc([N+](=O)[O-])ccc2N2CCOCC2)cccc1-c1nc2ccccc2o1 | -0.2% | 0.2%[59 µM] | nt | nt | -24.3% | -25.4%
CC(C)c1ccc(NC(=O)[C@H]2O[C@@H]3OC(C)(C)O[C@@H]3[C@H]3OC(C)(C)O[C@H]32)cc1 | 31.4% | 9.7%[59 µM] | nt | nt | -4.7% | -10.1%

From PubChem
